Screening data as filed in PubChem BioAssay.
Compounds with a hit are over-represented: about 14% of the library has one in this group of screens.
Sm TGR inh: S. mansoni TGR enzyme inhibition. Q962Y6. purified TGR, DTNB reduction, TNB absorbance 405 nm. Potency, µM (titrated, usually from 114 µM), for inactives: at the highest dose activity change, negative = inhibition, most hits filed as inhibitors. actives 3% (n = 360,000). AID 485364; further: potency means the concentration at half of the fitted maximal effect; nearly all actives have a fitted effect of over 60% in size
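TGR 20 nM + NADPH 100 uM (dispensed conc.), cpd preinc 15 min RT; start with NADPH (500 uM addition) then DTNB (15 mM addition). Kinetic TNB absorbance, 405 nm filter. Four-parameter Hill fit across titration.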
Pf growth 96h: P. falciparum growth inhibition at 96 hours. P. falciparum luciferase reporter growth, 96 h. Potency, µM (series often up to 28.7 µM), inactives show at the top dose activity change, negative = inhibition, usual class: inhibitors. actives 6.9% (n = 320,000); further: potency means the concentration at half of the fitted maximal effect
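Luminescence readout: decreased luciferase signal marks inhibited growth of reporter-expressing P. falciparum in infected red cells (2% hematocrit, 0.05% parasitemia final), exposed to compound two generations (96 h, 37 C, 5% CO2).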
HCMV inh: human cytomegalovirus inhibition; HFF cells, HCMV-luciferase reporter, 72 h; active compounds read low; activity change, negative = inhibition, % at 57.5 µM; actives 4.5% (n = 410,000); AID 1259415; in the data active means activity change below about -60%; inconclusive means no clear call, values can overlap the other calls; inactive means above about -39%
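Steps: HFFs plated, 16 h 37C; compounds added; HCMV-luciferase added to MOI 1 PFU/cell; 72 h 37C; OneGlo reagent, 5 min room temperature; luminescence read, normalized to controls.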
Giardia FBPA inh: inhibitors of Giardia lamblia fructose-1,6-bisphosphate aldolase; actives 0.71% (n = 290,000); AID 2451; purified Giardia FBPA; Potency, µM (top dose mostly 59.6 µM), for the others: at the highest dose activity, negative = inhibition, usual class: inhibitors; A8B2U2; further: potency means the concentration at half of the fitted maximal effect; nearly all actives have a fitted effect of over 55% in size
Target sequence (A8B2U2 whole entry, looked up): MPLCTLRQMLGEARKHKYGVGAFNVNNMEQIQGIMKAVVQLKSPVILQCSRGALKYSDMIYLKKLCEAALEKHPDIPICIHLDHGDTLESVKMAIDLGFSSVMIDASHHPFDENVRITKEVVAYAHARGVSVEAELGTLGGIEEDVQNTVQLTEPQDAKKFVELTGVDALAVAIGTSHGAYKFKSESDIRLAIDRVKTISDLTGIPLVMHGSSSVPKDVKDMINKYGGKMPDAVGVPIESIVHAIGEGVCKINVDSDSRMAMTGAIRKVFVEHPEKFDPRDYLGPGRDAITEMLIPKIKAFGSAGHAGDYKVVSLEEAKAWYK
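Giardia FBPA (40 nM reagent) was preincubated 10 min at RT with compound (up to 57.5 uM final), then substrate plus GAPDH/TPI/NAD/arsenate coupling system with diaphorase/resazurin was added; resorufin fluorescence (525/598 nm) was read after 20 min.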
Pf growth 48h: P. falciparum growth inhibition at 48 hours (one generation); P. falciparum luciferase growth in erythrocytes, 48 h; Potency, µM (series often up to 28.7 µM), for the others: at the top dose activity change, negative = inhibition, actives largely listed as inhibitors; actives 5.9% (n = 310,000); further: potency means the concentration at half of the fitted maximal effect
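Erythrocytes infected with P. falciparum carrying an integrated firefly luciferase reporter (2% hematocrit, 0.1% parasitemia final) were exposed to compounds in RPMI 1640 with 0.5% Albumax at 37 C, 5% CO2. Growth inhibition was scored as reduced luminescence.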
Numbers without * were called inactive; ? = inconclusive; / = no result shown; ! = not confirmed by another sample; [ ] = dose if it differs, or a comment. Unless noted, the call rests on the fitted dose curve; in most records, active means well fitted curve in the direction sought with a large enough effect; inconclusive means small, poorly fitted or top-dose-only effect, or another doubt; inactive means no such curve, though single readings can be large; an effect the other way counts as inactive or inconclusive. On the % scale 0 is the no-effect control and ±100 the full control effect.

SMILES | Sm TGR inh | Pf growth 96h | HCMV inh | Giardia FBPA inh | Pf growth 48h
Cc1cccc(NC(=O)/C(C#N)=C/c2cn(CC(=O)NCc3ccco3)c3ccccc23)c1 | -4% | 22% | -63* | 5% | 20%
COc1ccc(C(CNC(=O)c2cc3ccccc3cc2OC)N2CCCC2)cc1 (stereo not drawn) | -8% | 4.1µM* | -29 | 0% | /
CC(=O)c1ccc(S(=O)(=O)NCC(=O)Nc2nc3ccccc3[nH]2)cc1 | -2% | ? | 13 | / | -12%
CCOc1ccc(NC(=O)c2cc3ccccc3cc2O)cc1 | -8% | 1.9µM* | 18 | -5% | 1µM*
CCCN1C(=O)C(Cc2nc3ccccc3c(=O)n2CC)c2cc(Br)ccc21 (stereo not drawn) | 7% | / | -73* | / | /
Cc1ccc(S(=O)(=O)Nc2c(C)n(C)n(-c3ccccc3)c2=O)cc1C(=O)OC(C)C(=O)c1ccccc1 (stereo not drawn) | / | / | -8 | / | /
Cc1cc(N/N=C/c2ccccc2)nc(NCc2ccccc2)n1 | -5% | 1.5µM* | -8 | 1% | 2.3µM*
CN(CC(=O)N1CCN(Cc2ccccc2)CC1)S(=O)(=O)c1cccc2nsnc12 | -2% | 4.1µM* | -26 | 3% | -2%
COC(=O)[C@@]12C[C@@H](CC(=O)NCc3ccccc3)C(=O)N(Cc3ccccc3)C1=CCC(C)(C)C2 | / | / | 31 | / | /
Cc1ccc(C2C(C(=O)c3cc4ccccc4o3)=C(O)C(=O)N2CCN2CCOCC2)cc1 (stereo not drawn) | 32µM* | ? | -12 | / | -26%
CCN1CCN(c2nc(-c3ccccn3)nc3ccccc23)CC1 | 6% | ? | -29 | 3% | ?
Cc1cc(N2CCOCC2)ccc1/C=C1\C(=O)NC(=O)N(c2ccccc2)C1=O | ? | -12% | -8 | -13% | 19%
CO[C@H]1C=CO[C@@]2(C)Oc3c(C)c(O)c4c(O)c(c(C=NN5CCN(C)CC5)c(O)c4c3C2=O)NC(=O)C(C)=CC=C[C@H](C)[C@H](O)[C@@H](C)[C@@H](O)[C@@H](C)[C@H](OC(C)=O)[C@@H]1C | -18% | 1.2µM* | -19 | ? | 1.2µM*
Cc1cccc(CNC(=O)C2CCN(c3nc4ccc(Cl)cc4[nH]3)CC2)c1 | 4% | / | 0 | / | /
Cn1cc(CCCC(=O)NCc2cccc(Br)c2)c2ccccc21 | 0% | / | -14 | / | /
C=CCn1c(=NC(=O)c2ccccc2[N+](=O)[O-])sc2cc(S(C)(=O)=O)ccc21 | -3% | 9.3µM* | 0 | 1% | ?
CC(=O)Nc1sc2c(c1C(=O)N1CCOCC1)CCCCC2 | -29% | 12µM* | -13 | 2% | 6%
CCCCCc1nnc(NC(=O)C2=COCCO2)s1 | 1% | 75% | 81 | / | 77%
CC(C)=CCC1C(=O)N(c2ccccc2)N(c2ccccc2)C1=O | / | 7.6µM* | / | / | ?
CN1C(=O)/C(=C\c2ccc(N3CCCCCC3)cc2)C(=O)NC1=S | ? | 34% | -1 | -13% | 2%
CCOC(=O)N1CCN(C(=O)CS(=O)Cc2nc(-c3ccc(OC)c(OC)c3)oc2C)CC1 (stereo not drawn) | 45µM* | ? | -17 | / | 11%
Cc1cccc(-c2nn(-c3ccccc3)cc2C(=O)NCC(c2cccs2)N2CCOCC2)c1 (stereo not drawn) | 10% | ? | 19 | / | 13µM*
CC(=O)Nc1nc(C)c(-c2csc(Nc3ccccn3)n2)s1 | 12% | ? | 0 | -9% | -2%
CO[C@@H]1CN(C)C(=O)c2ccc(NC(=O)c3ccccc3F)cc2OC[C@@H](C)N(CC2CCOCC2)C[C@@H]1C | / | / | 15 | / | /
O=C(CCC(=O)Nc1cccc([N+](=O)[O-])c1)NCc1ccccc1 | 2% | 25% | -15 | -4% | 23%
SMILES | Sm TGR inh | Pf growth 96h | HCMV inh | Giardia FBPA inh | Pf growth 48h
CCn1c(=NC(=O)CS(=O)(=O)c2ccc(C)cc2)sc2cccc(OC)c21 | 0% | ? | -62* | / | ?
COc1ccc(-c2cc(=O)c3cc(OC)ccc3o2)cc1 | 11% | 438% | 9 | 2% | 291%
S=C1NCCc2ccccc2C1c1ccccc1Cl (stereo not drawn) | 3% | ? | -6 | -9% | 13µM*
Cc1cc(C)c(S(=O)(=O)c2cccc(Br)c2C)c(Cl)n1 | 9% | 4% | -21 | -6% | 0%
CC(OC(=O)/C(C#N)=C/c1ccco1)C(=O)N(C)c1ccccc1 (stereo not drawn) | / | / | -1 | / | /
CCCOc1ccc(S(=O)(=O)Nc2ccccn2)c2ccccc12 | 4% | 24% | 12 | -29% | 23%
CCCOc1ccc(/C=N/Nc2ccccc2[N+](=O)[O-])c(O)c1 | -4% | 14% | ? | 2% | 233%
Cc1ccc(C)c(Cn2c3ccccc3c3cnn(CC(=O)NCCCN4CCOCC4)c(=O)c32)c1 | -4% | ? | -31 | / | 13µM*
CC1=C(C(=O)OCCBr)C(c2cccc3ccccc23)NC(=O)N1 (stereo not drawn) | 40µM* | ? | -23 | -6% | /
C[C@@]12C(=O)Nc3ccc(Br)cc3C(=O)N1[C@H]1c3cc(Cl)ccc3OC[C@@H]1[C@@H]2c1ccccc1 | 1% | 3.3µM* | / | / | 3.7µM*
Cc1cccc(C)c1-n1nnnc1C1c2ccccc2C(=O)N1CCCN1CCOCC1 (stereo not drawn) | / | / | -5 | / | /
O=[N+]([O-])c1cc(Oc2cccnc2)cc([N+](=O)[O-])c1 | -13% | ? | -30 | -2% | ?
CC(C)CN(C(=O)CCCOc1ccc(Cl)cc1Cl)c1c(N)n(Cc2ccccc2)c(=O)[nH]c1=O | -3% | ? | -36 | / | 12µM*
Cc1ccc(-n2nc(C)c3c2OC(N)=C(C#N)C3c2ccoc2)cc1 (stereo not drawn) | ? | / | 32 | -11% | /
O=C(/C=C/c1ccccc1)Nc1ccc(CN2CCOCC2)cc1 | -1% | 37% | -27 | 5% | 85%
Cc1ccc(/C=C/C(=O)NCc2ccc3c(c2)OCO3)o1 | 13µM* | -27% | -62* | 3% | -5%
O=C(Nc1ccc2oc(-c3cccc4c(Br)cccc34)nc2c1)c1ccc(Br)cc1 | 27% | / | 5 | / | /
Cc1csc2ncc(C(=O)Nc3ccon3)c(=O)n12 | 2% | 2.6µM* | 10 | 2% | 18%
Cn1c(-c2ccsc2)c(-c2cccs2)c2cc(-c3ccc4cc[nH]c4c3)ccc21 | -5% | ? | ? | / | 2.1µM*
O=C(CCl)NCCN1C(=O)S/C(=C\c2cccnc2)C1=O | 40µM* | ? | -77* | -4% | ?
Cc1ccc(Cc2nc3ccccc3[nH]2)cc1 | 4% | -29% | -23 | -4% | 1%[0.00184 µM]
CCCNC(=O)c1ccc(N2CCC3(CC2)CC(c2cccc(Br)c2)=NO3)c(NC(=O)c2cccc(OC)c2)c1 | 4% | 8.3µM* | 0 | / | ?
O=C(c1cccnc1)N1CC(=O)N2[C@@H](CO)[C@H](c3ccc(Br)cc3)[C@@H]2C1 | / | / | 4 | / | /
CCN(CC)S(=O)(=O)c1ccc(N2CCOCC2)c(NS(=O)(=O)c2ccc(C)cc2)c1 | -3% | 5.9µM* | ? | -3% | ?
CCOC(=O)c1cc(-c2ccccc2)n(CCCC(=O)Nc2ccc(CC)cc2)c1C | -1% | / | ? | / | /
Cc1ccccc1CS(=O)(=O)c1ncc(Cl)c(C(=O)Nc2ccc(F)cc2)n1 | 3.5µM* | 1% | -98* | / | 6%
O=C(NC1(C(F)(F)F)NC(=O)N(c2ccc(F)cc2)C1=O)c1cccs1 (stereo not drawn) | -21% | -4% | -18 | 5% | -4%
